Records with an inconclusive call do not appear. A number with no mark means an inactive call. The source made the active and inactive calls. The call rests on the fitted dose curve; in most records, active means well fitted inhibition curve with a large enough effect; inconclusive means small, poorly fitted or top-dose-only effect; inactive means flat fitted curve, though single readings scatter.

Galactokinase (Homo sapiens), sequence (P51570 whole entry, looked up): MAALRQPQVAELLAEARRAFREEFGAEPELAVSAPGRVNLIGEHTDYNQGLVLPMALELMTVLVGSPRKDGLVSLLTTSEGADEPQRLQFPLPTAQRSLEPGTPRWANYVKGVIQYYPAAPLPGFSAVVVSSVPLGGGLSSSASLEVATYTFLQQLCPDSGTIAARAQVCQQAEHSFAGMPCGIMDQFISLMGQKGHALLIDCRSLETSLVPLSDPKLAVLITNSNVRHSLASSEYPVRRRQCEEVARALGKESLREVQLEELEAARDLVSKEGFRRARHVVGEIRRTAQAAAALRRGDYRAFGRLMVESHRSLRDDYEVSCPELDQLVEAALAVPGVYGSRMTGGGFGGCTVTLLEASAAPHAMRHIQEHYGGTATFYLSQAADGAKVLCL

This test deals with Galactokinase (Homo sapiens) (UniProt P51570). Nature of the test: qHTS for Inhibitors of Human Galactokinase (GALK): SAR round 3. Conditions: ADP detection luminescence, 1 h; series mostly up to 57.5 µM; activity change, negative = inhibition: at the top concentration. An excerpt:
Inherited deficiency of galactose-1-phosphate uridyltransferase (GALT) can result in a potentially lethal disorder called Classic Galactosemia (OMIM 230400). Several lines of evidence indicate that an elevated level of galactose-1-phosphate (gal-1-p), the product of galactokinase (GALK), is a major, if not sole, pathogenic mechanism in patients with classic galactosemia. Therefore, finding inhibitors of GALK is a potential novel therapy for this inherent metabolic disease and is the long term goal of this project. Active compounds observed in the qHTS GALK assay (AID: 1868) were cherry picked and re-screened for validation. GALK (provided by Kent Lai) was assayed using ATP and D-(+)-Galactose (Sigma-Aldrich cat# G0750) as substrates. Promega ADP-Glo technology was used to detect the ADP product formed after the kinase reaction. Kinase reactions with and without GALK were used as negative and positive controls together with Protein Tyrosine Phosphatase CD45 inhibitor (EMD Bioscience cat# 540215) which is shown to inhibit GALK activity. Decrease in activity corresponds to inhibition of the enzyme, the desired outcome for this assay. NIH Molecular Libraries Probe Production Network [MLPCN] NIH Chemical Genomics Center [NCGC] Grant: MH085689-01 PI Name: Kent Lai, University of Utah
Three uL/well of ATP-buffer solution (35 uM ATP, 20mM HEPES pH8.0, 5 mM MgCl2, 60 mM NaCl, 1 mM DTT, 0.01% BSA final concentration) was dispensed into 1536-well, assay plates (Greiner, solid white medium-binding plates) with Aurora Discovery BioRAPTR Flying Reagent Dispenser (FRD; Beckton-Dickenson). Compound and control solution (23 nL) was transferred to the assay plate using the Kalypsys 1536-pin tool apparatus. One uL/well GALK-galactose solution (5 nM GALK, 100 uM galactose, 20 mM HEPES pH8.0, 5 mM MgCl2, 60 mM NaCl, 1 mM DTT, 0.01% BSA final concentration) was then added using the FRD yielding a total kinase reaction volume of 4 uL/ well. After 1 hour of room temperature incubation, 4 uL Kinase-Glo Plus reagent was added for a final assay volume of 8 uL/well. Luminescence was detected with the ViewLux plate reader (Perkin Elmer, Waltham, MA) after 2 min incubation using a 1 sec exposure time and 2x binning.
Background: Quantitative high-throughput screening tests each substance at several concentrations.
Regarding `O=C1CCCC2=C1C(c1[nH]ncc1Cl)NC(=NCCc1ccccc1)N2` (stereo not given), the “activity change, negative = inhibition” value is 0.974%.

As to `O=C1CCCC2=C1C(c1ccc(Cl)cc1)N=C(Nc1nc3ccccc3o1)N2` (stereo not given), the “activity change, negative = inhibition” value was -5.92%.

As for `Cc1nc(Nc2nc3ccccc3o2)nc(-c2ccccc2Br)c1C(=O)NCc1ccccc1`, the “activity change, negative = inhibition” value was 2.91%.

Consider `O=C1CCCC2=C1C(c1[nH]ncc1Cl)N=C(c1nc3ccccc3o1)N2` (stereo not given), for which the “activity change, negative = inhibition” value was 1.55%.

`CC1=C(C(=O)Nc2noc3ccccc23)C(c2nn(C)cc2Cl)N=C(Nc2nc3ccccc3o2)N1` (stereo not given): the “activity change, negative = inhibition” value was 2.33%.

As for `O=C1CCCC2=C1C(c1[nH]ncc1Cl)NC(=NCc1ccco1)N2` (stereo not given), the “activity change, negative = inhibition” value was -8.02%.

`COc1cccc2nc(Nc3nc4ccccc4o3)nc(-c3ccccc3Cl)c12`: the “activity change, negative = inhibition” value was -7.85%.

`O=C1CCCC2=C1C1(CCSCC1)N=C(Nc1nc3ccccc3o1)N2`: the Potency was 3.43 µM (active).

Take `Cc1ccc(C2N=C(Nc3nc4ccccc4o3)NC3=C2C(=O)CCC3)cc1` (stereo not given): the “activity change, negative = inhibition” value was -4.94%.

Turning to `CC1=C(C(=O)Nc2nc3ccccc3s2)C(c2[nH]ncc2Cl)N=C(Nc2nc3ccccc3o2)N1` (stereo not given), the “activity change, negative = inhibition” value was -9.72%.

Turning to `O=C1CCCC2=C1C(c1ccccc1Br)N=C(Nc1nc3ccccc3o1)N2` (stereo not given), the Potency was 6.11 µM (active).

For `CC1=C(C(=O)Nc2noc3ccccc23)C2(CCCC2)N=C(Nc2nc3ccccc3o2)N1`, the “activity change, negative = inhibition” value is 2.5%.

Regarding `Nc1ncc(S(=O)(=O)N2CCOCC2)s1`, the “activity change, negative = inhibition” value was -3.83%.

As to `O=C1CCCC2=C1C(c1[nH]ncc1Cl)N=C(Nc1nc3c(Br)cccc3o1)N2` (stereo not given), the “activity change, negative = inhibition” value is -4.45%.

In the case of `Cc1nc(CN=C2NC3=C(C(=O)CCC3)C(c3[nH]ncc3Cl)N2)cs1` (stereo not given), the “activity change, negative = inhibition” value was -0.394%.

Take `Cc1ccc2oc(NC3=NC(c4ccccc4Cl)C4=C(CCCC4=O)N3)nc2c1` (stereo not given): the Potency is 6.11 µM (active).

Take `O=C1CCCC2=C1C(c1[nH]ncc1Cl)NC(=S)N2` (stereo not given): the “activity change, negative = inhibition” value was 0.552%.

As for `Cn1ncc(Cl)c1C1N=C(Nc2nc3ccccc3o2)NC2=C1C(=O)CCC2` (stereo not given), the “activity change, negative = inhibition” value is -5.52%.

As for `O=C1CCCC2=C1C(c1ncccc1Br)N=C(Nc1nc3ccccc3o1)N2` (stereo not given), the “activity change, negative = inhibition” value was -27.8%.

For `CCOC(=O)c1cnc(NC2=NC(c3ccccc3Cl)C3=C(CCCC3=O)N2)o1` (stereo not given), the “activity change, negative = inhibition” value is 1.33%.

With `O=C1CCCC2=C1C(c1[nH]ncc1Cl)N=C(Nc1nc3cc(Cl)ccc3o1)N2` (stereo not given), the “activity change, negative = inhibition” value is 3.78%.

In the case of `O=C1CCCC2=C1C1(CCCC1)N=C(Nc1nc3ccccc3n1Cc1ccccc1)N2`, the “activity change, negative = inhibition” value was 6.14%.

For the molecule `Cc1nc(Nc2nc3ccccc3o2)nc2c1CCCC2`, the “activity change, negative = inhibition” value is -1.21%.

Take `COc1cccc(C2N=C(Nc3nc4ccccc4o3)NC3=C2C(=O)CCC3)c1` (stereo not given): the “activity change, negative = inhibition” value is -29%.

Take `O=c1cc(CN2CCCN(c3ccc(C(F)(F)F)cn3)CC2)nc2ccccn12`: the “activity change, negative = inhibition” value was -2.21%.

Turning to `CC1=C(C(=O)Nc2ccon2)C2(CCCC2)N=C(Nc2nc3ccccc3o2)N1`, the Potency was 17.2 µM (active).

For `O=C1CCCC2=C1C(c1[nH]ncc1Cl)NC(=NCc1ccccc1)N2` (stereo not given), the “activity change, negative = inhibition” value is 1.45%.

On to `CN(C)c1ccc(C2N=C(Nc3nc4ccccc4o3)NC3=C2C(=O)CCC3)cc1` (stereo not given), for which the “activity change, negative = inhibition” value is -0.254%.

Turning to `O=C1CCCC2=C1C(c1cccc(F)c1)N=C(Nc1nc3ccccc3o1)N2` (stereo not given), the “activity change, negative = inhibition” value is -24.3%.

Take `CC1=C(C(=O)NC2CC2)C(c2[nH]ncc2Cl)N=C(Nc2nc3ccccc3o2)N1` (stereo not given): the “activity change, negative = inhibition” value was -24.1%.

Consider `O=C1CCCC2=C1C(c1[nH]ncc1Cl)N=C(Nc1ccccn1)N2` (stereo not given), for which the “activity change, negative = inhibition” value is 0.613%.

For `O=C1CCCC2=C1C1(CCCC1)N=C(Nc1nc3ccccc3o1)N2`, the “activity change, negative = inhibition” value was -28.9%.

As to `O=C1CCCC2=C1C(c1[nH]ncc1Cl)N=C(Nc1nc3cc([S+](=O)([O-])N4CCCC4)ccc3o1)N2` (stereo not given), the “activity change, negative = inhibition” value is -1.17%.

`N#CC1=C(Nc2nc3ccccc3o2)OC2=C(C(=O)CCC2)C1c1[nH]ncc1Cl` (stereo not given): the “activity change, negative = inhibition” value was 1.8%.

Consider `CC1(C)CC(=O)C2=C(C1)NC(Nc1nc3ccccc3o1)=NC21CCCC1`, for which the “activity change, negative = inhibition” value is -18.6%.

For `CC1=C(C(=O)Nc2nc3ccccc3s2)C(c2nn(C)cc2Cl)N=C(Nc2nc3ccccc3o2)N1` (stereo not given), the “activity change, negative = inhibition” value is -5.31%.

On to `O=C1CCCC2CC(Nc3nc4ccccc4o3)CC(c3ccccc3)C12` (stereo not given), for which the “activity change, negative = inhibition” value was -0.0792%.

`CC(C)CN1CC2=C(C1=O)C(c1ccccc1Cl)N=C(Nc1nc3ccccc3o1)N2` (stereo not given): the “activity change, negative = inhibition” value is -8.14%.

Take `O=C1CCCC2=C1C(c1cccnc1)N=C(Nc1nc3ccccc3o1)N2` (stereo not given): the “activity change, negative = inhibition” value is -15.6%.

Take `Cc1nc(C2=NC(c3ccccc3Cl)C3=C(CCCC3=O)N2)cs1` (stereo not given): the “activity change, negative = inhibition” value is 2.05%.

(Values after PubChem BioAssay AID720664 (National Center for Advancing Translational Sciences (NCATS), 2013).)
